# TIM10 inh: growth inhibitors of TIM10 yeast strain. inhibition, % at 10 µM. S. cerevisiae TIM10 strain growth, BacTiter-Glo luminescence, 24 h. AID 463195. actives 1.4% (n = 330,000);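 active means inhibition of 40% or more at the single tested concentration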;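 further: wild-type TIM10 isogenic control strain grown at permissive 25 °C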
# NLRP3 yeast inh: inhibitors of NALP3 inflammasome in yeast; Yeast reconstituted NLRP3/ASC/caspase-1, beta-gal luminescence, 24 h; inhibition, % at 10 µM; actives 0.39% (n = 330,000);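 active means inhibition of 50% or more; inactive means inhibition below 50%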;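 further: plate controls were induced DMSO wells for no effect and uninduced yeast grown without galactose for full effect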
# SKKanGAS inh: inhibitors of SKKanGAS S. pyogenes growth in kanamycin (SK-promoter or general growth effect). actives 1.3% (n = 300,000). BacTiter-Glo, 6 h. AID 1662. inhibition, % at 7.5 µM;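 active means mean replicate score, as percent of positive control median, at least 50; inconclusive means mean below 50 but one replicate at or above 50; inactive means mean and every replicate below 50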;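 further: strain carries kanamycin resistance gene driven by streptokinase promoter and grows in 40 µg/ml kanamycin; loss of luminescence reflects streptokinase promoter inhibition or plain growth inhibition; 0% = median of DMSO wells and 100% = positive control at its reference dose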
# tim10-1 inh: tim10-1 yeast growth inhibition; S. cerevisiae tim10-1 ts strain growth, BacTiter-Glo, 24 h; AID 463190; actives 2.2% (n = 330,000); inhibition, % at 20 µM;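 active means inhibition of at least 40%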;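 further: mutant grown at 25 °C; 0% = DMSO wells with yeast and 100% = wells holding no yeast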
# tim23-1 inh: growth inhibitors of tim23-1 mutant yeast; inhibition, % at 20 µM; actives 1.3% (n = 330,000); S. cerevisiae tim23-1 growth, BacTiter-Glo luminescence, 24 h;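 active means growth inhibition of the mutant yeast at or above 50%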;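 further: temperature-sensitive mutant grown at 25 °C; plate controls were DMSO-treated mutant yeast for no effect and medium wells lacking yeast for full effect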
# PfHsp90 set2: reduces growth (ATP signal) of yeast expressing P. falciparum Hsp90. inhibition, % at 9.4 µM. actives 0.32% (n = 310,000). S. cerevisiae expressing PfHsp90, BacTiter-Glo ATP, 48 h; yeast lacking PDR1 and PDR3 efflux regulators;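 active means every replicate shows inhibition above about 80%, whatever the replicate mean, limit read from the data; inconclusive means mean inhibition reaches the set limit but some replicate falls short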;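 further: 0% = DMSO neutral controls and 100% = 20 µM radicicol positive controls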
# tim23-1 confirm: confirmation of tim23-1 mutant yeast growth inhibitors; shares compounds with tim23-1 inh; S. cerevisiae tim23-1 growth, BacTiter-Glo luminescence, 24 h; actives 83% (n = 4,400); inhibition, % at 20 µM;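 active means inhibition above about 39% in either of two replicate wells at 20 µM, limit read from the data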;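 further: temperature-sensitive tim23-1 mutant grown at 25 °C; 0% = DMSO wells with yeast and 100% = medium wells without yeast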
# * marks the source's active call; other numbers are inactive results; ? = inconclusive; / = no result shown. A selection: hits, their analogues and other compounds. The true share with any hit is near 4.5%.
SMILES,TIM10 inh,NLRP3 yeast inh,SKKanGAS inh,tim10-1 inh,tim23-1 inh,PfHsp90 set2,tim23-1 confirm
CC(C)Cn1cnc2c(c(-c3ccccc3)c(-c3ccccc3)n2Cc2ccco2)c1=N,-13.3,17.8,-1.1,30.9,75.6*,4.3,40.7*
Cc1ccc(NC(=O)N2CCC(NC(=O)c3cccc(F)c3)CC2)cc1,-8.8,11.0,2.0,5.8,3.7,3.4,/
Cc1cc(C)c2oc(-c3cccc(N)c3)nc2c1,-25.1,18.8,-2.9,14.3,64.0*,-53.3,60.1*
Cc1ccc(S(=O)(=O)N2CCC(C(=O)Nc3ccccc3N3CCCC3)CC2)cc1C,0.9,32.0,-5.8,14.1,3.5,/,/
CCN1CCC2(CC1)N=C(c1ccc(F)cc1)C(=S)N2C(=O)c1ccc(C(C)(C)C)cc1,12.6,-11.1,-7.5,8.3,52.8*,-22.8,-12.8
CSc1ccccc1NC(=O)CN(C)C(=O)c1ccc2c(c1)OCCO2,1.1,15.0,-5.0,11.6,3.4,/,/
CCc1ccc(NC(=O)Nc2ccsc2C(=O)OC)cc1,11.8,26.5,21.1,30.6,56.0*,14.2,57.1*
O=C(CCN1CCOCC1)c1ccc2c(c1)OCCO2,12.9,-1.6,-7.4,8.3,12.0,0.2,/
COC(=O)c1ccsc1NC(=O)CSc1nnnn1Cc1ccccc1,10.7,20.9,/,34.9,50.9*,-1.7,37.5
O=C(NC(=S)Nc1ccc(O)cc1)c1cncc(Br)c1,15.1,18.6,5.9,14.6,14.7,-14.7,/
COc1ccc(NC(=S)NCCSc2ccc(Cl)cc2)c(OC)c1,31.7,10.9,7.1,34.3,50.1*,-17.8,42.0*
O=C(COC(=O)c1ccc2ccccc2n1)Nc1ccccc1F,-3.2,0.1,/,0.6,7.1,-14.3,/
COc1cccc(NC(=S)N2CCC(c3ccc(C)cc3)C2)c1 (configuration not stated),10.7,28.0,-4.3,13.2,53.3*,12.7,37.2
O=C(CC(=O)c1ccccc1O)c1cccc(F)c1,-5.5,32.2,43.4,6.6,34.3,-98.3,/
Cc1ccc(OCCCN2C(=O)C(=O)c3cccc(C)c32)cc1,17.8,18.9,-7.1,26.4,52.7*,21.2,62.5*
COc1cccc2c1C(=O)c1c(O)c3c(c(O)c1C2=O)C[C@](O)(C(C)=O)C[C@H]3O[C@@H]1C[C@@H](N)[C@@H](O)[C@@H](C)O1,-0.9,42.5,102.5*,3.1,51.2*,-36.0,43.8*
CCOP(=O)(OCC)C(Nc1ccccc1)c1cc(OC)ccc1OC (configuration not stated),17.2,-3.2,-2.0,17.4,51.9*,-1.8,25.6
Nc1nonc1C(=O)N/N=C/c1cc(Br)ccc1O,13.6,47.1,-6.2,-3.4,52.2*,-22.9,55.9*
CCNC(=O)COc1ccc(OCc2ccccc2)cc1,-3.5,-35.2,-2.2,9.6,3.6,-11.8,/
CCOC(=O)c1sc(N)nc1C(F)(F)F,/,/,/,/,/,-15.7,/
CCCCSC1=C(C#N)C(c2ccccc2C)CC(=O)N1 (configuration not stated),5.7,-10.7,-3.3,24.8,51.2*,13.5,52.1*
O=C(O)CCn1cc(C(=O)O)c(-c2ccccc2)n1,17.0,-14.0,-15.8,2.1,17.2,-23.0,/
Cc1ccc(C(c2nnnn2C2CCCCC2)N2CCc3ccccc32)cc1 (configuration not stated),24.0,-8.0,20.1,27.3,31.9,-12.8,/
COc1cc(/C=C/[N+](=O)[O-])ccc1OC(=O)/C=C/c1ccc(F)cc1,26.4,41.6,-11.1,35.3,54.7*,-17.7,51.3*
Cc1cc2nc(/C=C/c3nc4cc(C)c(C)cc4[nH]3)[nH]c2cc1C,/,/,-0.2,/,/,-11.2,/
SMILES,TIM10 inh,NLRP3 yeast inh,SKKanGAS inh,tim10-1 inh,tim23-1 inh,PfHsp90 set2,tim23-1 confirm
O=C(N/N=C/c1ccc([N+](=O)[O-])s1)c1ccncc1,38.9,18.6,-3.2,33.8,62.9*,1.7,66.7*
C[C@@H]1C(NC(=O)c2ccccc2)CC2CC1C2(C)C (some centres not stated),11.7,27.0,1.1,1.6,32.1,-11.6,/
COc1cccc(NC(=O)CN(C)C(=O)c2cc(C)on2)c1,1.2,2.5,-8.2,2.3,10.6,-4.0,/
O=C(Cc1ccccc1)NCC(=O)N1CCN(Cc2cccc(Cl)c2)CC1,2.7,13.1,/,-9.5,-6.3,/,/
C(=N\Nc1cc(N2CCCCC2)ncn1)/c1ccco1,-13.2,25.9,-13.3,-7.1,19.0,-15.2,/
N#C/C(=C\c1ccc(Cl)cc1)C(=O)NC1CC1,23.8,22.4,4.0,34.3,56.3*,-3.5,51.6*
COc1ccc(Nc2nc3ccccc3n3cnnc23)cc1Cl,11.5,25.1,9.9,20.6,57.2*,3.6,4.7
c1ccc2[nH]c(CSc3nc4ccccc4o3)nc2c1,13.4,32.4,1.9,-40.5,54.4*,-17.1,54.9*
COc1cccc(CNC(=O)c2cc3c(C)nc4ccccc4c3o2)c1,-27.3,11.2,0.0,9.1,11.6,4.0,/
O=C(Nc1ccccc1-c1ccccc1)NC1CC2CCCC(C1)N2Cc1ccc(F)cc1 (configuration not stated),0.4,18.0,6.6,10.1,56.0*,-15.8,17.4
COc1ccc(NC(=O)CN(C)C(=O)CNC(=O)c2cccs2)cc1,11.0,1.3,3.3,-24.3,-5.8,5.8,/
C#CCOCCOCCOCCNc1nc(N2CCN(C(=O)Cn3cc(CCCCN)nn3)CC2)nc(N2CCN(C(=O)Cn3cc(CCCN=C(N)N)nn3)CC2)n1,3.3,12.1,/,-20.3,12.5,-10.9,/
CC1=C(C(=O)OCc2ccccc2)C(c2ccccc2OS(=O)(=O)c2ccccc2[N+](=O)[O-])NC(=O)N1CCCC(=O)O (configuration not stated),0.2,-5.8,10.4,9.1,12.4,/,/
Cc1ccc(S(=O)(=O)/C(C#N)=C/c2c(Oc3ccc(Cl)cc3)nc3c(C)cccn3c2=O)cc1,-12.0,8.3,1.8,2.0,50.2*,/,24.3
CC1CCCc2sc3nc(NCc4ccco4)n4ncnc4c3c21 (configuration not stated),18.3,23.6,/,33.1,50.5*,-13.2,48.7*
Cc1cc(-c2ccc(Cl)cc2)c2cnn(C(C)C)c2n1,-4.2,15.3,15.1,35.1,36.1,8.0,/
Cc1ccc(C(=O)Nc2nc(C(C)(C)C)cs2)s1,-4.3,16.5,10.4,8.7,52.1*,-18.7,42.5*
CCOCCn1ccc2c(OCC(=O)Nc3ccc(OC)c(OC)c3)cccc2c1=O,4.5,1.0,14.2,12.2,54.3*,/,5.4
O=C(CN1CCN(c2ccc(O)cc2)CC1)Nc1ccc(S(=O)(=O)N2CCCC2)cc1,-7.1,6.8,/,-6.0,-2.7,2.9,/
Cc1ccc(NC(=O)c2cccc(S(=O)(=O)N3CCN(c4ccc(F)cc4)CC3)c2)nc1,25.4,16.2,4.0,31.1,33.6,23.4,/
C/C(N)=C(/C#N)C(=O)CSc1nc2ccccc2c(=O)n1Cc1ccc(C)cc1,18.5,3.4,0.0,29.2,57.2*,-7.9,34.9

# High-throughput results (PubChem)
